PubChem BioAssay (EPA / NIEHS)
Values joined by “and” are separate entries in the source; they are usually repeats but may differ in a detail not shown here. Identical values can stand only once. Some compounds were tested as several samples or in several runs, with calls that do not always agree. Active and inactive are the calls of the source. How the source made its calls: active means hit-call score of the fitted dose curve at least 0.9, where 1 is the maximum; inactive means score below 0.9.

Experiments:
[1] = read-out: Collagen III, COL3A1 (gene 1281); assay: BSK_hDFCGF_CollagenIII: BioMAP Diversity Plus: hDFCGF Assay for Collagen III Biomarker Activity (AID 2283056); conditions: primary human foreskin fibroblasts; actives raise or lower the signal
How it was run: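 ELISA readout of Collagen III in human dermal (foreskin) fibroblasts, taken 24 h post-treatment. Gain or loss relative to DMSO vehicle fitted in both directions.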

[2] = read-out: Epidermal growth factor receptor (EGFR), EGFR (gene 1956); assay: BSK_hDFCGF_EGFR: BioMAP Diversity Plus: hDFCGF Assay for Epidermal growth factor receptor (EGFR) Biomarker Activity (AID 2283057); conditions: primary human foreskin fibroblasts; actives raise or lower the signal
How it was run: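 Cell-based multiplexed assay in primary human foreskin fibroblasts. EGFR is read by ELISA 24 h after treatment and compared with DMSO controls.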

[3] = BSK_hDFCGF_Proliferation: Cell Proliferation Assessment in the BioMAP Diversity Plus: hDFCGF Assay (AID 2283059); conditions: primary human foreskin fibroblasts;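 further: curves fitted for both rise and fall of signal versus DMSO baseline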
How it was run: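 This proliferation readout used SRB total-protein staining of human foreskin fibroblasts […], normalized to DMSO with bidirectional curve fitting.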

[4] = read-out: Macrophage colony-stimulating factor (MCSF), CSF1 (gene 1435); assay: BSK_hDFCGF_MCSF: BioMAP Diversity Plus: hDFCGF Assay for Macrophage colony-stimulating factor (MCSF) Biomarker Activity (AID 2283060); conditions: primary human foreskin fibroblasts; actives raise or lower the signal
How it was run: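 M-CSF levels read by ELISA at 24 h post-dosing in human skin fibroblasts. Parallel cultures stained with SRB assessed cytotoxicity at the same time point; response fitted in both directions against the DMSO baseline.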

[5] = BSK_hDFCGF_SRB: Viability Assessment in the BioMAP Diversity Plus: hDFCGF Assay (AID 2283061); conditions: primary human foreskin fibroblasts;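 further: cells exposed to compound for 24 h before the read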
How it was run: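 Viability was read as total protein: after 10% TCA fixation, wells were stained with 0.1% sulforhodamine B and read at 560 nm. Primary human foreskin fibroblasts were dosed for 24 h, with bidirectional fitting versus DMSO.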

[6] = read-out: TIMP metallopeptidase inhibitor 1 (TIMP1), TIMP1 (gene 7076); assay: BSK_hDFCGF_TIMP1: BioMAP Diversity Plus: hDFCGF Assay for TIMP metallopeptidase inhibitor 1 (TIMP1) Biomarker Activity (AID 2283062); conditions: primary human foreskin fibroblasts; actives raise or lower the signal
How it was run: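 TIMP-1 measured by ELISA 24 h after chemical dosing of primary human skin fibroblasts, with gain or loss fitted relative to DMSO. Parallel SRB staining (560 nm) monitored overt cytotoxicity.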

[7] = read-out: Monokine induced gamma interferon (MIG), CXCL9 (gene 4283); assay: BSK_hDFCGF_MIG: BioMAP Diversity Plus: hDFCGF Assay for Monokine induced gamma interferon (MIG) Biomarker Activity (AID 2283063); conditions: primary human foreskin fibroblasts; actives raise or lower the signal
How it was run: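 Human primary foreskin fibroblasts in the hDFCGF system, exposed to test chemical for 24 h; MIG measured by ELISA. Bidirectional curve fitting against DMSO negative control as activity baseline.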

[8] = read-out: Matrix Metallopeptidase 1 (MMP1), MMP1 (gene 4312); assay: BSK_hDFCGF_MMP1: BioMAP Diversity Plus: hDFCGF Assay for Matrix Metallopeptidase 1 (MMP1) Biomarker Activity (AID 2283064); conditions: primary human foreskin fibroblasts; actives raise or lower the signal
How it was run: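 ELISA read-out of MMP1 from human foreskin fibroblasts (primary skin cells), 24 h post-dose. Gain or loss of signal was fitted bidirectionally versus DMSO negative control; cytotoxicity was checked by SRB in parallel cultures.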

[9] = read-out: Vascular cell adhesion molecule 1 (VCAM1), VCAM1 (gene 7412); assay: BSK_hDFCGF_VCAM1: BioMAP Diversity Plus: hDFCGF Assay for Vascular cell adhesion molecule 1 (VCAM1) Biomarker Activity (AID 2283065); conditions: primary human foreskin fibroblasts; actives raise or lower the signal;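 on AC50: VCAM-1 protein level quantified by ELISA after 24 h chemical exposure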
How it was run: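 ELISA readout of VCAM-1 on human dermal fibroblast primary cultures, 24 h after chemical exposure. Gain or loss of signal fitted in both directions against DMSO baseline.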

[10] = read-out: Plasminogen activator inhibitor-1 (PAI1), SERPINE1 (gene 5054); assay: BSK_hDFCGF_PAI1: BioMAP Diversity Plus: hDFCGF Assay for Plasminogen activator inhibitor-1 (PAI1) Biomarker Activity (AID 2283066); conditions: primary human foreskin fibroblasts; actives raise or lower the signal
How it was run: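 Human skin fibroblast cultures receive chemical for 24 h before PAI-1 is measured by ELISA; signal changes are fitted bidirectionally against DMSO-treated wells.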

[11] = read-out: Intercellular Adhesion Molecule 1 (ICAM1), ICAM1 (gene 3383); assay: BSK_KF3CT_ICAM1: BioMAP Diversity Plus: KF3CT Assay for Intercellular Adhesion Molecule 1 (ICAM1) Biomarker Activity (AID 2283067); conditions: primary human keratinocytes with fibroblasts; actives raise or lower the signal
How it was run: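 Cell-surface ICAM-1 was measured by ELISA 24 h after dosing primary human skin keratinocytes co-cultured with fibroblasts. Parallel SRB staining tracked overt cytotoxicity. Gain or loss of signal was fitted relative to DMSO.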

[12] = read-out: Interferon-gamma inducible Protein 10 (IP10), CXCL10 (gene 3627); assay: BSK_KF3CT_IP10: BioMAP Diversity Plus: KF3CT Assay for Interferon-gamma inducible Protein 10 (IP10) Biomarker Activity (AID 2283068); conditions: primary human keratinocytes with fibroblasts; actives raise or lower the signal
How it was run: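 Signal is secreted/surface IP-10 by ELISA in a human primary skin co-culture of keratinocytes and foreskin fibroblasts, taken 24 h post-dosing; DMSO served as negative control.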

[13] = BSK_KF3CT_SRB: Viability Assessment in the BioMAP Diversity Plus: KF3CT Assay (AID 2283069); conditions: primary human keratinocytes with fibroblasts;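 further: total protein by sulforhodamine B staining as a cytotoxicity measure; read 24 h after compound addition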
How it was run: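 SRB read-out at 560 nm (0.1% stain, TCA-fixed cells) gauges overt cytotoxicity in a human skin keratinocyte–fibroblast co-culture 24 h post-dosing. Signal change was fitted bidirectionally relative to DMSO control.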

[14] = read-out: Interleukin-1 alpha (IL1a), IL1A (gene 3552); assay: BSK_KF3CT_IL1a: BioMAP Diversity Plus: KF3CT Assay for Interleukin-1 alpha (IL1a) Biomarker Activity (AID 2283070); conditions: primary human keratinocytes with fibroblasts; actives raise or lower the signal
How it was run: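 Primary skin co-culture (keratinocytes, foreskin fibroblasts), 24 h exposure; ELISA for IL-1a; bidirectional curve fit vs DMSO.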

[15] = read-out: TIMP metallopeptidase inhibitor 2 (TIMP2), TIMP2 (gene 7077); assay: BSK_KF3CT_TIMP2: BioMAP Diversity Plus: KF3CT Assay for TIMP metallopeptidase inhibitor 2 (TIMP2) Biomarker Activity (AID 2283071); conditions: primary human keratinocytes with fibroblasts; actives raise or lower the signal
How it was run: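 Measurements come from ELISA detection of TIMP-2 at 24 hours in a dosed human keratinocyte and foreskin fibroblast co-culture. DMSO serves as negative control and baseline.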

[16] = read-out: Transforming growth factor beta 1 (TGFb1), TGFB1 (gene 7040); assay: BSK_KF3CT_TGFb1: BioMAP Diversity Plus: KF3CT Assay for Transforming growth factor beta 1 (TGFb1) Biomarker Activity (AID 2283072); conditions: primary human keratinocytes with fibroblasts; actives raise or lower the signal
How it was run: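 TGF-b1 ELISA on a 24 h dosed co-culture of human keratinocytes and foreskin fibroblasts; cytotoxicity tracked in parallel cultures by SRB staining.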

[17] = read-out: Matrix Metallopeptidase 9 (MMP9), MMP9 (gene 4318); assay: BSK_KF3CT_MMP9: BioMAP Diversity Plus: KF3CT Assay for Matrix Metallopeptidase 9 (MMP9) Biomarker Activity (AID 2283074); conditions: primary human keratinocytes with fibroblasts; actives raise or lower the signal;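 on AC50: MMP9 protein level quantified by ELISA in the co-culture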
How it was run: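 ELISA read-out of MMP-9 at 24 h post-dosing in a co-culture of human skin keratinocytes and foreskin fibroblasts. Gain or loss of signal was fitted in both directions against DMSO.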

[18] = read-out: CD40, CD40 (gene 958); assay: BSK_LPS_CD40: BioMAP Diversity Plus: LPS Assay for CD40 Biomarker Activity (AID 2283076); conditions: primary human HUVEC with PBMC; actives raise or lower the signal
How it was run: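 In the LPS system of human endothelial cells with peripheral blood mononuclear cells, CD40 levels were read by ELISA 24 h post-treatment. Signal changes in either direction were fitted against the DMSO baseline, with parallel SRB protein staining.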

[19] = read-out: E-selectin (Homo sapiens) (UniProt P16581); assay: BSK_LPS_Eselectin: BioMAP Diversity Plus: LPS Assay for Eselectin Biomarker Activity (AID 2283077); conditions: primary human HUVEC with PBMC; actives raise or lower the signal
How it was run: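 E-selectin ELISA on LPS-stimulated endothelial cell/PBMC co-cultures, read 24 h post-treatment; gains and losses fitted against DMSO. Parallel SRB staining (0.1% SRB after 10% TCA fixation, 560 nm) flags overt cytotoxicity.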

[20] = read-out: Interleukin-8 (IL8), CXCL8 (gene 3576); assay: BSK_LPS_IL8: BioMAP Diversity Plus: LPS Assay for Interleukin-8 (IL8) Biomarker Activity (AID 2283078); conditions: primary human HUVEC with PBMC; actives raise or lower the signal
How it was run: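 ELISA read-out of IL-8 after 24 h chemical treatment of LPS-activated endothelial/PBMC human primary co-cultures. Changes either up or down relative to DMSO; overt cytotoxicity checked by sulforhodamine B staining in parallel wells.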

Measured: AC50

E-selectin (Homo sapiens), sequence (P16581 whole entry, looked up): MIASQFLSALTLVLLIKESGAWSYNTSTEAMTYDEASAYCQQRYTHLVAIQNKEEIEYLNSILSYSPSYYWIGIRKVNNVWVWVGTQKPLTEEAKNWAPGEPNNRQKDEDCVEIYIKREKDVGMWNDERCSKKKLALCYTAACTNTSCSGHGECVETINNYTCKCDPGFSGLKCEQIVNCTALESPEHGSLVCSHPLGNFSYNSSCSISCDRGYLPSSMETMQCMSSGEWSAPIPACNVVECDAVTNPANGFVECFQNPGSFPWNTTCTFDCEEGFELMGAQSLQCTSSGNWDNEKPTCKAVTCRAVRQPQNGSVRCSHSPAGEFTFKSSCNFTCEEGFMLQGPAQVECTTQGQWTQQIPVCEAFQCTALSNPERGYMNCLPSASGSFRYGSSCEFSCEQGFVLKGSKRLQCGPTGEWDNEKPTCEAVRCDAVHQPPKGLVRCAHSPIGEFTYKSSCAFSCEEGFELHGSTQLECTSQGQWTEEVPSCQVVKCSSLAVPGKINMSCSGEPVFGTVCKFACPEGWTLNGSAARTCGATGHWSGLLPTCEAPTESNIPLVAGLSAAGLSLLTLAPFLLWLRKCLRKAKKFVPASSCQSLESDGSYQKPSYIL

CC(C)C(=O)C(C)C
inactive: all assays above

CCOC(=O)c1ccccc1C(=C1C=C(Br)C(=O)C(Br)=C1)c1cc(Br)c(O)c(Br)c1
inactive: [2] | [5] | [13]
active: [1] 3.29 µM and 3.26 µM | [3] 3.46 µM and 3.43 µM | [4] 5.09 µM and 3.85 µM | [6] 3.75 µM and 3.67 µM | [7] 3.85 µM and 3.76 µM | [8] 4.03 µM and 4.34 µM | [9] 4.49 µM and 3.7 µM | [10] 3.56 µM and 3.54 µM | [11] 5.2 µM and 5.41 µM | [12] 3.9 µM and 3.58 µM | [13] 3.4 µM | [14] 3.49 µM and 3.47 µM | [15] 3.46 µM and 3.44 µM | [17] 3.55 µM and 3.24 µM | [18] 20.9 µM and 17.5 µM | [19] 21.2 µM and 21.8 µM | [20] 23 µM and 22.9 µM

CCOc1nc(F)cc2nc(S(=O)(=O)Nc3c(Cl)cccc3C(=O)OC)nn12
inactive: all assays above

O=C(c1ccc(O)cc1)c1ccc(O)cc1O
active: [8] 6.99 µM and 20 µM | [9] 16.6 µM | [17] 18.4 µM and 11.2 µM
inactive: [1] | [2] | [3] | [4] | [5] | [6] | [7] | [9] | [10] | [11] | [12] | [13] | [14] | [15] | [18] | [19] | [20]

CCO[Si](CCCN=C=O)(OCC)OCC
inactive: all assays above
